Key:
Experiment in all cases: PBM binding z-score (relative to random genomic background probes); higher = stronger binding; sequences stand for … in GC…GCGATTGACAGCGTAGAATGAAGG
[1] = test system: FXR:RXRa (NR concentration 270 nM, RXRa partner concentration 90 nM)
Method in brief: (§1)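 Scanned fluorescence from custom Agilent 4×180K protein-binding microarrays was regression-normalized. Binding z-scores use random background probes as reference. Ligand-free nuclear receptor dimers were incubated on the arrays for 1 h and detected with antibodies against each partner (one per run).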

[2] = test system: LXRa:RXRa (NR concentration 270 nM, RXRa partner concentration 90 nM)
Method in brief: as §1

[3] = test system: LXRa homodimer (NR concentration 270 nM)
Method in brief: as §1

[4] = test system: LXRb:RXRa (NR concentration 270 nM, RXRa partner concentration 90 nM)
Method in brief: as §1

[5] = test system: LXRb homodimer (NR concentration 270 nM)
Method in brief: as §1

[6] = test system: PPARa:RXRa (NR concentration 270 nM, RXRa partner concentration 90 nM)
Method in brief: as §1

[7] = test system: PPARg:RXRa (NR concentration 180 nM, RXRa partner concentration 90 nM)
Method in brief: as §1

[8] = test system: PPARg:RXRa 270nM:90nM, anti-RXR (NR concentration 270 nM, RXRa partner concentration 90 nM)
Method in brief: as §1

[9] = test system: PPARg:RXRa 30nM:10nM, anti-RXR (NR concentration 30 nM, RXRa partner concentration 10 nM)
Method in brief: as §1

[10] = test system: PPARg:RXRa 90nM:30nM, anti-RXR (NR concentration 90 nM, RXRa partner concentration 30 nM)
Method in brief: as §1

[11] = test system: PPARg:RXRa DBDmut IVT, anti-RXR (DBD mutation: RXRa K156A/R161A, NR concentration 270 nM, RXRa partner concentration 90 nM)
Method in brief: as §1

[12] = test system: PPARg:RXRa IVT, anti-PPARg (NR concentration 270 nM, RXRa partner concentration 90 nM)
Method in brief: as §1

[13] = test system: PPARg DBDmut:RXRa IVT, anti-PPARg (DBD mutation: PPARg1 K132A/R137A, NR concentration 270 nM, RXRa partner concentration 90 nM)
Method in brief: as §1

[14] = test system: PPARg DBDmut IVT, anti-PPARg (DBD mutation: PPARg1 K132A/R137A, NR concentration 270 nM)
Method in brief: as §1

[15] = test system: PPARg homodimer (NR concentration 180 nM)
Method in brief: as §1

[16] = test system: PXR:RXRa (NR concentration 270 nM, RXRa partner concentration 90 nM)
Method in brief: as §1

[17] = test system: PXR homodimer (NR concentration 270 nM)
Method in brief: as §1

[18] = test system: RARa:RXR (NR concentration 270 nM, RXRa partner concentration 90 nM)
Method in brief: as §1

[19] = test system: RARa homodimer (NR concentration 270 nM)
Method in brief: as §1

[20] = test system: RARb:RXRa (NR concentration 270 nM, RXRa partner concentration 90 nM)
Method in brief: as §1

Sequence	PBM binding z-score [1]	PBM binding z-score [2]	PBM binding z-score [3]	PBM binding z-score [4]	PBM binding z-score [5]	PBM binding z-score [6]	PBM binding z-score [7]	PBM binding z-score [8]	PBM binding z-score [9]	PBM binding z-score [10]	PBM binding z-score [11]	PBM binding z-score [12]	PBM binding z-score [13]	PBM binding z-score [14]	PBM binding z-score [15]	PBM binding z-score [16]	PBM binding z-score [17]	PBM binding z-score [18]	PBM binding z-score [19]	PBM binding z-score [20]
GATACAGGGTCAAGGCCACAGTACGCGTATTGAT	6.86	4.11	0.0617	3.76	-0.0921	5.98	6.37	5.82	2.54	4.69	2.24	4.31	0.644	0.508	2.25	4.14	0.451	4.64	0.787	4.67
CGAACTCGGTCATCCAGGACAGTGAATACATTGA	1.39	0.744	0.283	0.275	-0.494	0.964	1.14	0.895	0.134	0.455	3.58	2.52	0.285	0.0941	0.363	0.205	-0.0652	0.856	0.205	2.31
ATCTCTAGTTAAAGATAGTTCAGTGAATGCAAAT	0.285	1.29	0.86	0.823	0.612	0.58	0.585	0.484	0.404	0.51	-0.115	0.245	0.633	1.63	0.523	0.98	1.18	1.1	1.54	0.647
TCGAGTAGGTTAGGGGCTTTCAGAATGGCGTCGA	-0.147	0.172	-0.23	0.6	-0.232	0.524	0.208	1.76	0.813	1.15	2.03	1.11	-0.958	-0.419	0.523	-0.179	-0.00687	-0.485	0.102	0.395
AGAAAGAGGTTATACGTAGATCAGGGAAGAAAGT	3.01	2.51	0.203	2.19	0.538	3.37	1.84	1.7	0.807	1.23	1.97	1.35	0.646	0.799	0.915	1.54	0.627	2.07	1.16	2.08
GCATATAGGTAATACAAGGTGAGAGTCCGATTGT	0.288	0.937	-0.139	0.0719	-0.459	0.92	1.14	1.19	0.605	0.684	4.28	3.14	1.33	0.73	0.397	0.114	0.184	1.59	0.608	0.335
CCTGCTAGGTCCTGGTCAGCTAATCTACAGTATG	-0.334	-0.452	-0.575	-0.318	-1.07	-0.283	-0.294	-0.442	-0.574	-0.403	0.239	-0.294	-1.02	-0.479	-0.652	-0.461	-0.864	-0.0873	-0.971	0.56
ATACCAAGTTGATCGTGAGGTCGTTGATACTAAC	1.48	1.03	0.823	1.31	0.171	1.22	0.148	0.229	0.0312	0.0356	-0.0424	-0.015	0.231	0.701	1.02	2.78	1.61	1.78	1.04	0.897
CCAGACGGGTGAAAGGTAACTCAGTCTGGTACGC	0.176	0.178	-0.5	0.239	-0.986	2.87	4.88	5.6	3.4	5.98	0.482	2.35	-1	-1.51	0.107	0.559	-0.486	1.55	-0.431	0.652
TAGCCTAGATCATTGGGCCAGTATAGTACGCATC	-0.685	-0.948	-0.567	-0.649	-0.658	-0.513	0.37	-0.537	-0.101	-0.125	0.771	0.88	0.335	-0.32	-0.814	-0.775	-0.695	-0.564	-0.292	-1.15
ACTAGCAGACCAAGGGTCACTCAAGATTAGTCCG	2.1	2.89	0.341	2.8	-0.191	3.74	4.94	5.53	3.15	5.96	0.108	1.84	0.151	-0.38	1.55	2.8	-0.1	3.46	1.31	3.28
CGTCCAAGGCCAAAGGTCAGTGAAGAGATGACGG	4.06	3.48	0.794	3.05	-0.142	5.2	7.29	6.97	5.65	7.26	0.453	3.33	-0.0649	-1.23	3.96	4.26	0.612	5.8	1.79	4.58
CTACCAAGGTGAACAAGGGCGTTGATTACTATTC	0.636	0.274	-0.543	0.44	-0.701	1.39	0.678	0.967	-0.0752	0.624	2.71	2.55	-0.498	0.223	0.114	0.993	-0.0327	0.539	-0.306	1.81
CCCGAAAGGTCGGTTGAGGTGAGTATACGGATAA	3.38	2.22	0.406	1.69	0.134	2.76	0.61	1.12	0.00163	0.671	0.203	0.845	-0.316	-0.0998	1.28	3.49	0.481	2.51	0.922	3.33

Source: the supplement of paper PMC6555819
